# High-throughput results from PubChem BioAssay.
# p-CIP stab down: lowers stability of the mouse p/CIP coactivator protein. AID 1984. decrease of EGFP signal, % at 10 µM. 290,000 compounds, 0.01% hits. F442A p/CIP-EGFP cells, EGFP fluorescence, 16 h. Q05BA5;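 active = EGFP signal decrease of at least 30% at 10 µM or well 3 SD below plate mean, unless failing retest; inactive = the rest, including hits failing retest or dose response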
# TbHK1 inh: blocks Trypanosoma brucei hexokinase 1 activity. recombinant TbHK1, G6PDH-coupled NADH A340. inhibition, % at 10 µM. 220,000 compounds, 0.11% hits. AID 1430;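 active = inhibition of 50% or more in the single-dose primary screen; inactive = inhibition below 50%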
# Redox H2O2 prof: compounds producing H2O2 with reducing agent – biochemical, NIH compound library profiling, artefact control for MLSCN library redox annotation, primary screen | DTT-dependent redox cycling H2O2, phenol red/HRP absorbance; 100% = 100 µM peroxide control, 0% = buffer | 200,000 compounds, 0.03% hits | activation, % at 10 µM | AID 878;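 active = activation of at least 50% relative to the plate's high and low controls in the primary single-dose screen; inactive = activation below 50%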;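 note: compound incubated with DTT at 0.8 mM final as the reducing agent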
# p97 inhibitor: inhibitors of human p97 ATPase; 220,000 compounds, 0.42% hits; P55072; inhibition, % at 8 µM; recombinant p97 ATPase, Kinase-Glo ATP luminescence, 3 h; in the data active = inhibition above about 15%
# Furin inh: inhibitors of human furin; P09958; purified furin, fluorogenic substrate cleavage; inhibition, % at 20 µM or 30 µM; 220,000 compounds, 0.061% hits; in the data active = inhibition above about 25%
# Target sequence (P09958 108-714 limits assumed): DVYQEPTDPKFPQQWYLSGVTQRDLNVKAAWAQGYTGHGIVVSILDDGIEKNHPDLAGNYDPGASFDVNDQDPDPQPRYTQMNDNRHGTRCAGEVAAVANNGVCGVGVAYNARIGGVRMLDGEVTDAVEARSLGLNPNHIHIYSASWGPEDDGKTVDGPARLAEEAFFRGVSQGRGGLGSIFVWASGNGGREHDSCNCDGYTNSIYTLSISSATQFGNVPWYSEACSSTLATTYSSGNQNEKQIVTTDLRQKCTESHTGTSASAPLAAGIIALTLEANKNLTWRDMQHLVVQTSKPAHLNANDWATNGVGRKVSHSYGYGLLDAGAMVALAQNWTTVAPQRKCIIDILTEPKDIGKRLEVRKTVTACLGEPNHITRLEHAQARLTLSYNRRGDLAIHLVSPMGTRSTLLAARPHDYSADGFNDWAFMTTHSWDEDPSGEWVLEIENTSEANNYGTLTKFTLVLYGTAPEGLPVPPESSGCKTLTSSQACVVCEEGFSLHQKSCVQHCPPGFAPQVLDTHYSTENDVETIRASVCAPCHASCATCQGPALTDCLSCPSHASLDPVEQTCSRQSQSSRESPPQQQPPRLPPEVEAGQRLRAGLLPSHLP
# HMGR II inh: E. faecalis class II HMG-CoA reductase inhibition; inhibition, % at 10 µM; purified E. faecalis HMGR, NADPH absorbance 340 nm kinetic; 190,000 compounds, 0.41% hits;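 active = inhibition above a set limit, the median over all tested compounds plus 3 SD, cut at about 9.5% in these data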;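 note: enzyme runs in reverse so mevalonate oxidation gives rising NADPH absorbance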
# p97 inh conf: confirmation of human p97 ATPase inhibitors. shares compounds with p97 inhibitor. recombinant p97 ATPase, Kinase-Glo ATP luminescence. inhibition, % at 8 µM. 760 compounds, 44% hits. AID 1517;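 active = percent inhibition of p97 ATPase above a set limit, the primary screen's mean plus 3 SD, cut at about 15% in these data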
# Numbers stand for hits; – = inactive; · = no result shown. Hits are enriched below; roughly 0.74% of the tested compounds scored in any of these assays.
SMILES,p-CIP stab down,TbHK1 inh,Redox H2O2 prof,p97 inhibitor,Furin inh,HMGR II inh,p97 inh conf
Cc1c(CC(=O)NCCCO)c(=O)oc2cc3c(cc12)CCC(C)(C)O3,–,·,·,·,·,·,·
CN(Cc1ccco1)C(=O)Cn1cc(S(=O)(=O)N2CCCC2)c(S(=O)(=O)N2CCCC2)c1,–,·,·,·,·,·,·
CCC(C)c1ccc(C2C3=C(Nc4nc(N)[nH]c(=O)c42)c2ccccc2C3=O)cc1 (stereo not drawn),–,–,·,15,–,·,–
O=C(Nc1ccccc1)C1CC2CCCC(C1)C2=O (stereo not drawn),–,–,–,17,–,–,–
N#C/C(=C/c1ccc(-c2ccc(C(=O)O)c(Cl)c2)o1)C(=O)NCC1CCCO1 (stereo not drawn),–,–,–,27,–,–,37
Cc1c(C(c2cccc([N+](=O)[O-])c2O)c2c(C)n(C)n(-c3ccccc3)c2=O)c(=O)n(-c2ccccc2)n1C,–,–,–,–,–,–,·
C=CCNC(=O)/C(C#N)=C/c1ccc(OS(=O)(=O)c2ccc(C)cc2)c(OC)c1,–,–,–,–,–,–,·
Cc1ccsc1C=Nc1ccc(O)cc1,–,–,–,25,–,–,–
C#CCOCCOCCOCCNc1nc(N2CCN(C(=O)[C@H](CCCCN)n3cc([C@@H](N)CC(C)C)nn3)CC2)nc(N2CCN(C(=O)[C@H](Cc3cc4ccccc4[nH]3)n3cc([C@@H](N)Cc4ccc(O)cc4)nn3)CC2)n1,–,–,–,21,–,–,16
O=c1[nH]c(CN2CCCCC2)nc2ccccc12,–,–,–,25,–,–,–
C=CC(=O)N=c1sc2ccccc2n1-c1ccccc1,–,–,–,18,–,–,17
CN1c2ccccc2C(C)(C)C12C=Nc1c(ccc3ccccc13)O2 (stereo not drawn),–,–,–,–,–,–,·
COc1ccc(CCn2c(N)c(C(=O)NCc3ccco3)c3nc4ccccc4nc32)cc1,–,–,–,16,–,–,–
Nc1nc(N)c2cc(Sc3ccc4ccccc4c3)ccc2n1,–,–,·,15,–,·,24
CCOCCCNC(=O)C(NC(=O)c1ccc(NC(C)=O)cc1)c1ccc(C)cc1 (stereo not drawn),–,–,–,–,–,–,·
COc1ccc(NC(=O)c2cc(-c3ccco3)nc3ccccc23)cc1S(=O)(=O)N1CCOCC1,–,–,·,–,–,·,·
C#CCOCCOCCOCCNc1nc(N2CCN(C(=O)[C@H](Cc3ccc(O)cc3)n3cc([C@@H](N)CC(C)C)nn3)CC2)nc(N2CCN(C(=O)[C@H](Cc3cc4ccccc4[nH]3)n3cc([C@@H](N)CC(C)C)nn3)CC2)n1,–,–,–,20,–,–,–
N#C/C(=C(/O)c1cc2ccccc2o1)c1nc2ccccc2s1,–,–,·,26,–,·,24
O=C1CC(c2ccc(O)cc2)Oc2cc(O)cc(O)c21 (stereo not drawn),–,–,–,–,–,–,·
Oc1ccc(/C=N/NC(=S)Nc2cccnc2)c(O)c1,–,–,–,19,–,–,26
CCc1ccc(NC(=O)NC2CCCCCCC2)cc1,–,·,·,·,·,·,·
Oc1cccc2cc3cccc(O)c3c(O)c12,–,–,–,15,–,–,–
Cn1ccs/c1=N\S(=O)(=O)c1ccc(F)cc1,–,–,–,18,–,–,–
CCC(C)[C@H](NC(=O)N1CCCCCC1)C(=O)OC (stereo partly drawn),–,–,·,–,–,·,·
O=C(CNC(=O)c1ccc(F)cc1)N/N=C/c1ccc(O)c([N+](=O)[O-])c1,–,–,–,21.7,–,–,–
SMILES,p-CIP stab down,TbHK1 inh,Redox H2O2 prof,p97 inhibitor,Furin inh,HMGR II inh,p97 inh conf
O=C1c2ccccc2NC(c2ccc(Cl)cc2Cl)N1Cc1ccccc1 (stereo not drawn),–,–,–,–,–,–,·
CCCC(C(=O)NC1CCCC1)N(CCN(CC)CC)C(=O)c1snc(C(N)=O)c1N (stereo not drawn),–,·,·,·,·,·,·
C=CCNCC(O)COc1ccc(C(C)=O)cc1OC (stereo not drawn),–,–,·,18.1,–,·,–
O=C(NCC1CCCO1)c1cc2nc(-c3ccco3)cc(C(F)(F)Cl)n2n1 (stereo not drawn),–,·,·,·,·,·,·
COc1ccc(CN2CCCC(CNC(=O)c3ccc(F)cc3)C2)c(C)c1C (stereo not drawn),–,–,–,–,–,–,·
Nc1cc2nn(-c3ccccc3)nc2cc1Cl,–,–,–,19.0,–,–,–
Fc1ccccc1-c1nc(-c2ccc(Br)o2)no1,–,·,·,·,·,·,·
COC(=O)C(CCSC)NS(=O)(=O)c1ccc(Cl)cc1 (stereo not drawn),–,–,–,–,–,–,·
CC1CC(=O)c2c(cc3c(-c4c(O)cc(O)c5c(O)c6c(cc45)OC(C)CC6=O)c(O)cc(O)c3c2O)O1 (stereo not drawn),–,–,–,56.0,–,–,49.4
Cn1c(-c2ccccc2)c(/C=N/NC(=O)c2ccc(O)cc2)c2ccccc21,–,–,·,17.0,–,·,27.6
COc1cc(/C=N/NC(=O)COc2c(C)cc([N+](=O)[O-])cc2C)ccc1OC(=O)c1ccccc1Br,–,–,–,–,–,–,·
Cc1c(CC(=O)O)c(=O)oc2c(C)c(OCc3ccc(F)cc3Cl)ccc12,–,·,·,·,·,·,·
Cn1cccc1/C=C1\SC(=Nc2ccc(O)cc2)NC1=O,–,–,·,16.5,–,·,23.0
O=C(O)c1cccc(N=NN2CCOCC2)c1,–,–,–,–,–,–,·
COCCCNC(=O)C1Cc2cc(S(=O)(=O)N3CCCC3)ccc2N1C(C)=O (stereo not drawn),–,·,·,·,·,·,·
Cc1cc(C)c2nc(NC(=O)c3cc(C)on3)sc2c1,–,–,–,–,–,–,·
Cc1ccc(OCc2cc(C(=O)N3CCC(C(O)C(C)C)CC3)no2)cc1C (stereo not drawn),–,·,·,·,·,·,·
CC(=O)NCc1ccc(-c2csc(-c3cccs3)n2)cc1,–,·,·,·,·,·,·
O=C(COc1ncnc2cc([N+](=O)[O-])ccc12)NCCc1ccc(Cl)cc1,–,–,–,15,–,–,–
COc1nc(-c2cnccn2)sc1C,–,–,–,–,–,–,·
CCn1nc(CC(=O)Nc2nnc(CC(=O)N3CCOCC3)s2)c2ccccc2c1=O,–,–,–,19.9,–,–,–
Cc1nc(C)c(C(=O)N/N=C/c2cn(C)c3ccccc23)s1,–,–,–,–,–,–,·
